{"source": "the supplement of paper PMC10849652", "note": "Of roughly 8,800 targets only a part is listed; those with a hit were picked by preference. About 0.5% of all pairs of compound and target were hits. Unmarked numbers belong to inactive results.", "data": [{"compound": "CN1CCN(CCOc2cc(OC3CCOCC3)c3c(Nc4c(Cl)ccc5c4OCO5)ncnc3c2)CC1 [saracatinib]", "assay": "log2 fold change, soluble protein after heating vs DMSO (PISA); higher = thermal stabilisation; K562 lysate, 10 uM; active = over 0.2 and 3.5 SD of the protein, either way, in both replicates (recomputed)", "procedure,_shortened": "(§1)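 Log-two fold change in thermal stability relative to solvent controls is reported from duplicates. For each sample, crude K562 extract from dounce-homogenised pellets in PBS pH 7.4 with 1 mM MgCl2, at 1 mg/mL protein, was treated with 10 μM compound for 30 min. Aliquots heated for 3 min across 48°C-58°C were pooled, brought to 0.5% NP-40 at 4°C and cleared at 21,000xg for 90 min. The supernatant was quantified by TMTpro 16plex LC-MS/MS with channel sums equalised.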", "values": [{"target": "PPP2R5C isoform 5 (UniProt Q13362)", "log2 fold change": 0}, {"target": "PLXNB2 (UniProt O15031)", "sequence (O15031 whole entry, looked up)": "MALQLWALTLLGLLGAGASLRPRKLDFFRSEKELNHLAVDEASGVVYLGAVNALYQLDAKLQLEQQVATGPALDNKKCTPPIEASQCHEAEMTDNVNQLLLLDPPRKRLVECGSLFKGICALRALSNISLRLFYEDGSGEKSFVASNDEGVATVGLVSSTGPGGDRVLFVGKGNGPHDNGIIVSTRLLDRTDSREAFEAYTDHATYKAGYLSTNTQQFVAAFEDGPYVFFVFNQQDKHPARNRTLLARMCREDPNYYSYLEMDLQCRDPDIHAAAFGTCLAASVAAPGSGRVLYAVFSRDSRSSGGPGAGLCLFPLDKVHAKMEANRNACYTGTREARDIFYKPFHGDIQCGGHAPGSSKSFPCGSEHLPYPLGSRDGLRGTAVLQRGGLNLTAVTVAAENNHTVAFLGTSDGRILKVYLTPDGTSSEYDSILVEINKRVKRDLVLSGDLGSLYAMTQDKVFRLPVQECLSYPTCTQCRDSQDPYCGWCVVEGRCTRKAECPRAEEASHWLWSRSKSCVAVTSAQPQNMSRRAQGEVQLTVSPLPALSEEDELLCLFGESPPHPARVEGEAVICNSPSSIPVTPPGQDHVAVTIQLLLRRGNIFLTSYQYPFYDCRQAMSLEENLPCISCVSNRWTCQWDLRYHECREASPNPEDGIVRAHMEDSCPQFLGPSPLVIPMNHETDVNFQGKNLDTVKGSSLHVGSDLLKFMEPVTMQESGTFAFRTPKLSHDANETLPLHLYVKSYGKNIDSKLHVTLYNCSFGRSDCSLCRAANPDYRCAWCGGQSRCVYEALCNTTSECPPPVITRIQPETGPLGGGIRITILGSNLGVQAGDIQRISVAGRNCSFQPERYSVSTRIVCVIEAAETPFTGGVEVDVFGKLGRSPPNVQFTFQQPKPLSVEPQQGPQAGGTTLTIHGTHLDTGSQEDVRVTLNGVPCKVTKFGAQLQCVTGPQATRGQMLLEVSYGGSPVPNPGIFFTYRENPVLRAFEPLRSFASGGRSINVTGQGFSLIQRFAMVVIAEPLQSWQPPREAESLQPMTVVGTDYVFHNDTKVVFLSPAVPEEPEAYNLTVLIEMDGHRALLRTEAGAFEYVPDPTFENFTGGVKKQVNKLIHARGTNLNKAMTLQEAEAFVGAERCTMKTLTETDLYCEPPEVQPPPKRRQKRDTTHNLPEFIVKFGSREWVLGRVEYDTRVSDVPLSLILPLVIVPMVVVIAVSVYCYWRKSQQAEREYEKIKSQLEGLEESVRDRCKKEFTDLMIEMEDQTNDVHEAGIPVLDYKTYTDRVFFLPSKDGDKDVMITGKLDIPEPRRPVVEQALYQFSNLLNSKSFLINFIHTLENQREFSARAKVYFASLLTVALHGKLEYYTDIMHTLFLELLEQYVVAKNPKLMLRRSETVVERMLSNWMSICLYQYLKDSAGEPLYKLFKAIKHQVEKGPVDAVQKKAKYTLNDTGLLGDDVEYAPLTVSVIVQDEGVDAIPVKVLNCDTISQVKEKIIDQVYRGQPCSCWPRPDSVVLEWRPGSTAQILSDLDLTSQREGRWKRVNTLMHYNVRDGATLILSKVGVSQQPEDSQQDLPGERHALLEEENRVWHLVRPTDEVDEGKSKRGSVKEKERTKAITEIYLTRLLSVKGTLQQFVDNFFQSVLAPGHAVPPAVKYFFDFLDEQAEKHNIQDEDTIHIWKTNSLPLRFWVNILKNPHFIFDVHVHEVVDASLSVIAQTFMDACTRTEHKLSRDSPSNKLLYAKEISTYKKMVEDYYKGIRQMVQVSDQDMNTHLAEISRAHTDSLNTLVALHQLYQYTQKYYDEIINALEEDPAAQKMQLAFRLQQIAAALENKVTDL", "log2 fold change": 0.005}, {"target": "PRKCSH isoform 2 (UniProt P14314)", "log2 fold change": 0.022}, {"target": "PCBP2 (UniProt H3BRU6)", "log2 fold change": 0.1}, {"target": "PRMT8 (UniProt Q9NR22)", "sequence (Q9NR22 whole entry, looked up)": "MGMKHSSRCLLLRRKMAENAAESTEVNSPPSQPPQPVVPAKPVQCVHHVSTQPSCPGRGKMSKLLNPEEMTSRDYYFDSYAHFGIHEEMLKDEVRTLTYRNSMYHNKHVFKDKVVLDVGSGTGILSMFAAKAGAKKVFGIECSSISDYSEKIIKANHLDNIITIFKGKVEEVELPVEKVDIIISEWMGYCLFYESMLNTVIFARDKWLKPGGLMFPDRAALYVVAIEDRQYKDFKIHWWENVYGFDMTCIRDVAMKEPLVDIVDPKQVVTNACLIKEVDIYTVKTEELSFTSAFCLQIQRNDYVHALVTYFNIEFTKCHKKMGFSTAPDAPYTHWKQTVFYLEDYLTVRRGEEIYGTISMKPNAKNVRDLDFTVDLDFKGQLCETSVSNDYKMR", "log2 fold change": -0.018}, {"target": "PDF (UniProt Q9HBH1)", "sequence (Q9HBH1 whole entry, looked up)": "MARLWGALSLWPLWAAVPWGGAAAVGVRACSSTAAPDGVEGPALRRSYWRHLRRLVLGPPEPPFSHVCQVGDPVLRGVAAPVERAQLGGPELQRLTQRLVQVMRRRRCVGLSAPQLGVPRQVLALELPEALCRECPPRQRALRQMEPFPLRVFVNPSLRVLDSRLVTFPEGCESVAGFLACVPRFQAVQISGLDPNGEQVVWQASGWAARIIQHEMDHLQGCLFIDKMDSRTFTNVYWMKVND", "log2 fold change": 0.032}, {"target": "PIP4K2B (UniProt P78356)", "log2 fold change": -0.045}, {"target": "PUF60 (UniProt Q9UHX1)", "log2 fold change": 0}, {"target": "PI4KA (UniProt P42356)", "log2 fold change": 0.016}, {"target": "PRKAR2B (UniProt P31323)", "log2 fold change": 0.007}, {"target": "PRKAB2 (UniProt O43741)", "sequence (O43741 whole entry, looked up)": "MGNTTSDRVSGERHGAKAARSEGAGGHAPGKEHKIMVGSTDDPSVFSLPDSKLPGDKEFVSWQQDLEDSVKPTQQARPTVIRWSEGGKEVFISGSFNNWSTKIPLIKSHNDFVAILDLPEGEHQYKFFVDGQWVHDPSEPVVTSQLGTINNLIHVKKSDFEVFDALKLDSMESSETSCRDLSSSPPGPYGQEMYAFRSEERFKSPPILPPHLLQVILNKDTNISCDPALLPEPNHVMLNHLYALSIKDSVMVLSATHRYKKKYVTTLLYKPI", "log2 fold change": 0.029}, {"target": "PTPN23 (UniProt Q9H3S7)", "log2 fold change": 0.008}, {"target": "PSMB9 (UniProt P28065)", "sequence (P28065 whole entry, looked up)": "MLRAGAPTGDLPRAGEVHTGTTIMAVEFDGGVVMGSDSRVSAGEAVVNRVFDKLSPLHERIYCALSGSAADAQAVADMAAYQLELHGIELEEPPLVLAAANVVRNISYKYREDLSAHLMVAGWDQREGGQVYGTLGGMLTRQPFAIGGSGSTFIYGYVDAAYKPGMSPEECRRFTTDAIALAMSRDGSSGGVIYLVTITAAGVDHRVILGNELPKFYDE", "log2 fold change": 0.037}, {"target": "POLR2M (UniProt P0CAP2)", "log2 fold change": -0.007}, {"target": "POGK (UniProt Q9P215)", "log2 fold change": 0.017}, {"target": "POLD1 (UniProt P28340)", "log2 fold change": 0.01}, {"target": "PDCD6IP (UniProt Q8WUM4)", "sequence (Q8WUM4 whole entry, looked up)": "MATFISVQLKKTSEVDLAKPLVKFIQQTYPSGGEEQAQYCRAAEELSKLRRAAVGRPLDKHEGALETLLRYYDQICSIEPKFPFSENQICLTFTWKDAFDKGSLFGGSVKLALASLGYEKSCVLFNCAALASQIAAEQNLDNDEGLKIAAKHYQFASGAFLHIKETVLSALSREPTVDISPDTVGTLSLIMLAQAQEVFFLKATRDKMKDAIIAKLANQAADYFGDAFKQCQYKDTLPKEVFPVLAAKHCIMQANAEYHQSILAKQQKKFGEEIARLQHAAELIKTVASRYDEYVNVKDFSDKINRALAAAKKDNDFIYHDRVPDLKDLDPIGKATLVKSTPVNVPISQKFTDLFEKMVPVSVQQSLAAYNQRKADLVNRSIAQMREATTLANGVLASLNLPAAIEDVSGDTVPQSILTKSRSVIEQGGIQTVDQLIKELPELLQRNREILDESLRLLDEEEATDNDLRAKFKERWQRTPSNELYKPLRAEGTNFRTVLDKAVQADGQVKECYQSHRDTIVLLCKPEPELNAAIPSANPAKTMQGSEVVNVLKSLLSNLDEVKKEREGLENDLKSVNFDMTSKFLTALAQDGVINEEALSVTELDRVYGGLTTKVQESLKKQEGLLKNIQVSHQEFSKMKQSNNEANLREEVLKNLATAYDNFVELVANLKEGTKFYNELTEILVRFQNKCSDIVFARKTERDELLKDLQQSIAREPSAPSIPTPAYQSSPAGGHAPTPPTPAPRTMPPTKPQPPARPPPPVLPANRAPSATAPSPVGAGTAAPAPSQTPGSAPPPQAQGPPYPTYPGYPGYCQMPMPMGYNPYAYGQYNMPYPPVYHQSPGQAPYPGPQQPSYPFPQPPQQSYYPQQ", "log2 fold change": -0.068}, {"target": "PRKCB isoform 2 (UniProt P05771)", "sequence (P05771 whole entry, looked up)": "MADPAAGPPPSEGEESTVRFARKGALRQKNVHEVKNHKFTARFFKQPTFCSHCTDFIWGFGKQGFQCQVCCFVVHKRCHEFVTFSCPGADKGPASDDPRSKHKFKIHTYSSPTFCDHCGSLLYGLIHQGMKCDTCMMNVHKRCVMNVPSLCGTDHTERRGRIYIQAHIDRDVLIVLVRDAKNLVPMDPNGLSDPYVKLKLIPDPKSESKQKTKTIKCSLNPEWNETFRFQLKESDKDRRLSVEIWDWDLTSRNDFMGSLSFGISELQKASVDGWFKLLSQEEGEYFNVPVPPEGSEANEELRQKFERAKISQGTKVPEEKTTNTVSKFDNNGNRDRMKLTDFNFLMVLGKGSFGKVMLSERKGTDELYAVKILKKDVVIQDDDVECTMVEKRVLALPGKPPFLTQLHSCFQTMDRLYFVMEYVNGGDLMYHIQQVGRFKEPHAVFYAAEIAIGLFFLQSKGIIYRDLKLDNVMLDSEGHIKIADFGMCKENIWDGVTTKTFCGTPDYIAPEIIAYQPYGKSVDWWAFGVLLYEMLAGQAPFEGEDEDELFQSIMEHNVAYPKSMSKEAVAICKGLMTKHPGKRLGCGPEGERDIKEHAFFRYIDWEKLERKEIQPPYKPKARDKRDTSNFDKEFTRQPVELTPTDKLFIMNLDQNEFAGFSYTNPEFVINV", "log2 fold change": -0.023}, {"target": "POLR2F (UniProt P61218)", "log2 fold change": -0.042}, {"target": "PGPEP1 (UniProt Q9NXJ5)", "log2 fold change": 0}, {"target": "PHKG2 (UniProt P15735)", "log2 fold change": 0.062}, {"target": "PIK3R2 (UniProt O00459)", "log2 fold change": -0.014}, {"target": "PGGT1B (UniProt P53609)", "log2 fold change": 0.028}, {"target": "PCF11 (UniProt O94913)", "log2 fold change": -0.003}, {"target": "PIP4P2 (UniProt Q8N4L2)", "log2 fold change": 0.038}, {"target": "PRKACB isoform 2 (UniProt P22694)", "log2 fold change": 0.012}, {"target": "PRKCD (UniProt Q05655)", "log2 fold change": -0.005}, {"target": "PRKAR2A (UniProt P13861)", "log2 fold change": -0.012}, {"target": "PSTPIP2 (UniProt Q9H939)", "sequence (Q9H939 whole entry, looked up)": "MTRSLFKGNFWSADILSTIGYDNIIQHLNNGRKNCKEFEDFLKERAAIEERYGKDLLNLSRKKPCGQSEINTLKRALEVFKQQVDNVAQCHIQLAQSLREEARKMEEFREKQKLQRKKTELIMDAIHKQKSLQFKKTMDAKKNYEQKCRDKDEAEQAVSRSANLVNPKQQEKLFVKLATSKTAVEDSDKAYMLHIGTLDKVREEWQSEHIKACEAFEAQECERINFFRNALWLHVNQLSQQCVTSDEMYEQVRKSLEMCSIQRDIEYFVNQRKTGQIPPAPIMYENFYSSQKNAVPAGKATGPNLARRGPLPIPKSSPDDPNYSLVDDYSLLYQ", "log2 fold change": 0.032}, {"target": "PUS1 (UniProt Q9Y606)", "log2 fold change": 0.035}, {"target": "PWP1 (UniProt Q13610)", "log2 fold change": 0.01}, {"target": "PWP2 (UniProt Q15269)", "log2 fold change": 0.015}, {"target": "PHKA1 (UniProt P46020)", "log2 fold change": -0.009}, {"target": "PICALM (UniProt Q13492)", "log2 fold change": 0.009}, {"target": "PES1 (UniProt O00541)", "log2 fold change": 0.007}, {"target": "PLEKHO2 (UniProt Q8TD55)", "log2 fold change": 0.278}, {"target": "PPOX (UniProt P50336)", "log2 fold change": -0.044}, {"target": "PRIM2 (UniProt P49643)", "log2 fold change": -0.03}, {"target": "PHGDH (UniProt O43175)", "log2 fold change": -0.012}]}, {"compound": "CN1CCN(c2nc(C3=C(c4c[nH]c5ccccc45)C(=O)NC3=O)c3ccccc3n2)CC1 [sotrastaurin]", "assay": "log2 fold change, soluble protein after heating vs DMSO (PISA); higher = thermal stabilisation; K562 lysate, 10 uM; active = over 0.2 and 3.5 SD of the protein, either way, in both replicates (recomputed)", "procedure,_shortened": "as §1", "values": [{"target": "PPP2R5C isoform 5 (UniProt Q13362)", "log2 fold change": -0.011}, {"target": "PLXNB2 (UniProt O15031)", "log2 fold change": 0.024}, {"target": "PRKCSH isoform 2 (UniProt P14314)", "log2 fold change": 0.199}, {"target": "PCBP2 (UniProt H3BRU6)", "log2 fold change": 0.179}, {"target": "PRMT8 (UniProt Q9NR22)", "log2 fold change": 0.007}, {"target": "PDF (UniProt Q9HBH1)", "log2 fold change": -0.02}, {"target": "PIP4K2B (UniProt P78356)", "log2 fold change": -0.009}, {"target": "PUF60 (UniProt Q9UHX1)", "log2 fold change": -0.02}, {"target": "PI4KA (UniProt P42356)", "log2 fold change": 0.056}, {"target": "PRKAR2B (UniProt P31323)", "log2 fold change": -0.17}, {"target": "PRKAB2 (UniProt O43741)", "log2 fold change": 0.026}, {"target": "PTPN23 (UniProt Q9H3S7)", "log2 fold change": -0.001}, {"target": "PSMB9 (UniProt P28065)", "log2 fold change": 0.018}, {"target": "POLR2M (UniProt P0CAP2)", "log2 fold change": 0.041}, {"target": "POGK (UniProt Q9P215)", "log2 fold change": 0.013}, {"target": "POLD1 (UniProt P28340)", "log2 fold change": 0.015}, {"target": "PDCD6IP (UniProt Q8WUM4)", "log2 fold change": -0.139}, {"target": "PRKCB isoform 2 (UniProt P05771)", "log2 fold change": "0.505 (active)"}, {"target": "POLR2F (UniProt P61218)", "log2 fold change": 0.02}, {"target": "PGPEP1 (UniProt Q9NXJ5)", "log2 fold change": -0.056}, {"target": "PHKG2 (UniProt P15735)", "log2 fold change": -0.054}, {"target": "PIK3R2 (UniProt O00459)", "log2 fold change": 0.091}, {"target": "PGGT1B (UniProt P53609)", "log2 fold change": -0.029}, {"target": "PCF11 (UniProt O94913)", "log2 fold change": 0.006}, {"target": "PIP4P2 (UniProt Q8N4L2)", "log2 fold change": -0.16}, {"target": "PRKACB isoform 2 (UniProt P22694)", "log2 fold change": 0.175}, {"target": "PRKCD (UniProt Q05655)", "log2 fold change": 0.058}, {"target": "PRKAR2A (UniProt P13861)", "log2 fold change": -0.154}, {"target": "PSTPIP2 (UniProt Q9H939)", "log2 fold change": 0}, {"target": "PUS1 (UniProt Q9Y606)", "log2 fold change": -0.027}, {"target": "PWP1 (UniProt Q13610)", "log2 fold change": -0.021}, {"target": "PWP2 (UniProt Q15269)", "log2 fold change": 0.052}, {"target": "PHKA1 (UniProt P46020)", "log2 fold change": -0.019}, {"target": "PICALM (UniProt Q13492)", "log2 fold change": -0.061}, {"target": "PES1 (UniProt O00541)", "log2 fold change": 0.028}, {"target": "PLEKHO2 (UniProt Q8TD55)", "log2 fold change": -0.054}, {"target": "PPOX (UniProt P50336)", "log2 fold change": -0.021}, {"target": "PRIM2 (UniProt P49643)", "log2 fold change": 0.02}, {"target": "PHGDH (UniProt O43175)", "log2 fold change": -0.027}]}]}
